Legend:
[1] = biological target: Mast/stem cell growth factor receptor Kit (Homo sapiens) (UniProt P10721); details: at 1 µM
[2] = biological target: Mast/stem cell growth factor receptor Kit (Homo sapiens) (UniProt P10721); details: at 10 µM
[3] = biological target: Proto-oncogene tyrosine-protein kinase Src (Homo sapiens) (UniProt P12931); details: at 1 µM
[4] = biological target: Proto-oncogene tyrosine-protein kinase Src (Homo sapiens) (UniProt P12931); details: at 10 µM
[5] = biological target: T1, Eukaryotic elongation factor 2 kinase (Homo sapiens) (UniProt O00418); details: at 1 µM
T1 sequence (whole entry): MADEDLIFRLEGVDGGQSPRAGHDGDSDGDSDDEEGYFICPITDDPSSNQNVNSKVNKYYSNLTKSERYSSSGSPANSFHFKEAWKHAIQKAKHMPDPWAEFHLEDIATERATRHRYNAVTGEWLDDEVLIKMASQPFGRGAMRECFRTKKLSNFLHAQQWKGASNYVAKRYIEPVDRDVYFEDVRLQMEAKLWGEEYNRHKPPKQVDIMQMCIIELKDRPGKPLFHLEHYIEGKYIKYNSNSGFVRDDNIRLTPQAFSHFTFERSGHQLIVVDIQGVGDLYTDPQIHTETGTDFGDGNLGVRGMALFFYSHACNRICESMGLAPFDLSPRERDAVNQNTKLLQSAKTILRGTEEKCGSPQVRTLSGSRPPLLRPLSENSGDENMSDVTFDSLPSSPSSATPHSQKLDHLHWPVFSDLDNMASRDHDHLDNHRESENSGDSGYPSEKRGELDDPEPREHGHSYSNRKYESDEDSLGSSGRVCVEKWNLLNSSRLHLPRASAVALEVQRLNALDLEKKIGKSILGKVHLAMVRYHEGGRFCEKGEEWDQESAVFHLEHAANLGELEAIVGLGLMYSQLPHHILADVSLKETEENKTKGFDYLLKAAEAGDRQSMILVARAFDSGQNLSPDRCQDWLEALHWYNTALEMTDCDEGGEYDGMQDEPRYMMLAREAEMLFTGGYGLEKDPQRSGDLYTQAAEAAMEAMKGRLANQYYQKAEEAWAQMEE

[6] = biological target: T1, Eukaryotic elongation factor 2 kinase (Homo sapiens); details: at 10 µM
[7] = biological target: Serine/threonine-protein kinase mTOR (Homo sapiens) (UniProt P42345); details: at 1 µM
[8] = biological target: Serine/threonine-protein kinase mTOR (Homo sapiens) (UniProt P42345); details: at 10 µM
[9] = biological target: Serine/threonine-protein kinase mTOR (Homo sapiens) (UniProt P42345); details: at 1 µM; remark: listed apart in the source
[10] = biological target: Serine/threonine-protein kinase mTOR (Homo sapiens) (UniProt P42345); details: at 10 µM; remark: listed apart in the source

Mast/stem cell growth factor receptor Kit (Homo sapiens), sequence (P10721 whole entry): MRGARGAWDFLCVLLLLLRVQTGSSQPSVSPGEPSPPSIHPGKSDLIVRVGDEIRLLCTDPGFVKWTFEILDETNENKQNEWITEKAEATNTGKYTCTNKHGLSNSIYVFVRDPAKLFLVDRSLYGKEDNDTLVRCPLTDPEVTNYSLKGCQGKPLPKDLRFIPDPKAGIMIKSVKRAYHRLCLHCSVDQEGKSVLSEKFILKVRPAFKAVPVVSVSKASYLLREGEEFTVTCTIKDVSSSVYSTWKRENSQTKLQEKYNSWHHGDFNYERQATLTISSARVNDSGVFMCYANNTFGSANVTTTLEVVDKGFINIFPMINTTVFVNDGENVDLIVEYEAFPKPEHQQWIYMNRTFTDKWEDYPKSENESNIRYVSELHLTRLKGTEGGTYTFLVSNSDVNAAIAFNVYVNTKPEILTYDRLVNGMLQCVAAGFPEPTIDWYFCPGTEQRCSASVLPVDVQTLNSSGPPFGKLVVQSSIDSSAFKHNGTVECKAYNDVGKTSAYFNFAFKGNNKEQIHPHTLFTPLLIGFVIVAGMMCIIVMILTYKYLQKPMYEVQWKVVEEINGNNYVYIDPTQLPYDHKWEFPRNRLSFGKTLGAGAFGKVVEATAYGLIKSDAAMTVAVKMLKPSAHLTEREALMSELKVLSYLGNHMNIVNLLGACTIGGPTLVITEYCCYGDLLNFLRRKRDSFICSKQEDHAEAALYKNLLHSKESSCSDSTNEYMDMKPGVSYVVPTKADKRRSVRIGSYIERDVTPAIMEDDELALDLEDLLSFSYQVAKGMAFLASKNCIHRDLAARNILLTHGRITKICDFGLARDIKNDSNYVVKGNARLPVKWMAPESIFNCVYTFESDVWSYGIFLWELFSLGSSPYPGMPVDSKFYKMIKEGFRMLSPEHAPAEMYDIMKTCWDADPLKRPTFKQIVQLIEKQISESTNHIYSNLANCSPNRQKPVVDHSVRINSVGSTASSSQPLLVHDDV
Proto-oncogene tyrosine-protein kinase Src (Homo sapiens), sequence (P12931 2-536 limits assumed): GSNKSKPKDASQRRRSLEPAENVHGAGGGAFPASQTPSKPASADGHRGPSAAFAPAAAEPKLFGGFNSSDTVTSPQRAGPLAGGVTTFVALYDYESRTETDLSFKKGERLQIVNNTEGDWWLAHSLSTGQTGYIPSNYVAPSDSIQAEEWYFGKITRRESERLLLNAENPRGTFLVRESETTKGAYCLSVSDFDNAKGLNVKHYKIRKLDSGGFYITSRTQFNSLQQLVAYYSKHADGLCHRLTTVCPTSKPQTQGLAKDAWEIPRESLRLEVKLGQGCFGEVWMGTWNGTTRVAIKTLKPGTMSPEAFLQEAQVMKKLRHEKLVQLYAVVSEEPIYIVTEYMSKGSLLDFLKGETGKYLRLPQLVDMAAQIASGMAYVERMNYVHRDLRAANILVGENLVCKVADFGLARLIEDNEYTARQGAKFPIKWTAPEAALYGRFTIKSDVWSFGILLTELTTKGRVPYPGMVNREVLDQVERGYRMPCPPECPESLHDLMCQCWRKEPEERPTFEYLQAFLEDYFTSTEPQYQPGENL

SMILES	residual activity [1] [%]	residual activity [2] [%]	residual activity [3] [%]	residual activity [4] [%]	residual activity [5]	residual activity [6] [%]	residual activity [7] [%]	residual activity [8] [%]	residual activity [9] [%]	residual activity [10] [%]
O=C1NC(=O)/C(=C\c2ccc3nccnc3c2)S1	106	102	86	103	99% (inactive)	91	46	51	90	36
CC(=O)O/N=C1\C(=C2\C(=O)Nc3cc(Br)ccc32)Nc2ccccc21	97	32	22	8			96	94	105	84
NC(=O)c1ccc2[nH]c(-c3ccc(Oc4ccc(Cl)cc4)cc3)nc2c1	106	90	108	92	89% (inactive)	140	123	96	113	110
CNc1cc2c(Nc3cccc(Br)c3)ncnc2cn1	110	106	86	78			105	104	100	107
O=Nc1c(-c2c(O)[nH]c3ccccc23)[nH]c2ccccc12	20	2	35	5	109% (inactive)	93	100	98	117	89
Cn1cc(/C=C2\C(=O)Nc3ccc(S(N)(=O)=O)cc32)c2ccccc21	69	17	49	25			106	99	104	102
COc1cc2ncnc(Nc3ccc(Oc4ccccc4)cc3)c2cc1OC	109	60	36	24	92% (inactive)	132	90	95	80	95
CCN(CC)CCCCN1c2ccccc2Oc2ccc(Cl)cc21	121	107	81	109	104% (inactive)	131	110	110	70	98
Oc1c2ccccc2c2c3c(cccc13)N=N2	91	30	89	64		92	104	77		84
O=C1NC(=O)c2cc(Nc3ccc(F)cc3)c(Nc3ccc(F)cc3)cc21	113	99	74	51			90	85	73	85
CO[C@H]1C[C@@H]2CC[C@@H](C)[C@@](O)(O2)C(=O)C(=O)N2CCCC[C@H]2C(=O)O[C@H]([C@H](C)C[C@@H]2CC[C@@H](O)[C@H](OC)C2)CC(=O)[C@H](C)/C=C(\C)[C@@H](O)[C@@H](OC)C(=O)[C@H](C)C[C@H](C)/C=C/C=C/C=C/1C	110	101	89	95			57	51	-17	4
COc1ccc(C(=O)Nc2sc3c(c2C(N)=O)CCCC3)cc1OC	85	87	76	104			101	104	95	88
O=[N+]([O-])c1ccc(-c2nc(-c3ccc(F)cc3)c(-c3ccncc3)[nH]2)cc1	123	110	113	90	108% (inactive)	94	110	112	126	71
O=C1NC(=O)/C(=C/c2ccc3c(c2)OC(F)(F)O3)S1	116	102	91	106	85% (inactive)	104	82	90	106	104
CN(C)c1ccc(/C=C2\C(=O)Nc3ccccc32)cc1	24	4	87	85			78	101	78	89
N#C/C(=C(\N)Sc1ccc(N)cc1)c1ccccc1C(F)(F)F	115	105	125	91			87	63	118	79
Cn1cnc2cc3c(Nc4cccc(Br)c4)ncnc3cc21	114	92	64	32			102	105	104	97
O=C(Nc1cccc(Nc2cc(Nc3cccc(C(F)(F)F)c3)ncn2)c1)C1CC1	106	100	110	64			105	105	104	102
O=C(Nc1cccc(Nc2nccc(Nc3cccc(C(F)(F)F)c3)n2)c1)C1CC1	94	46	56	12	93% (inactive)	101	79	83	71	84
O=C1Nc2cc(Br)ccc2/C1=C1/Nc2ccccc2/C1=N\O	18	21	2	3	94% (inactive)	89	76	76	119	82
COc1ccc(CNc2nc(N(CCO)CCO)nc3c2ncn3C(C)C)cc1	91	66	104	82	106% (inactive)	101	106	97	128	99
CO[C@H]1[C@@H](OC)C[C@H](C)[C@@H](OC)C2=CC(=O)C=C(NC(=O)/C(C)=C/C=C/[C@H](OC)[C@@H](OC(N)=O)/C(C)=C/[C@@H]1C)C2=O	104	98	101	92			95	103	77	89
c1ccc2c(-c3ccncc3)c[nH]c2c1	110	98	80	101			109	107	75	110
CC[n+]1c(/C=C/N(C)c2ccccc2)n(-c2ccccc2)c2ccc(-c3nc4ccccc4s3)cc21	123	106	85	128			85	86	84	79
COc1ccc(OC)c2c(=S)c3ccccc3[nH]c12	93	93	118	93			100	84	119	76
CCOc1cc2ncnc(Nc3cccc(Br)c3)c2cc1OCC	108	101	53	14			110	106	94	100
CC(C)n1cnc2c(NCc3ccccc3)nc(NCCCO)nc21	111	98	100	86	108% (inactive)	98	109	114	116	104
C[C@@H](N)[C@H]1CC[C@H](C(=O)Nc2ccncc2)CC1	107	106	100	103	96% (inactive)		105	99	109	117
Oc1n[nH]c2nnc(-c3c(-c4ccccc4)nn4ccccc34)cc12	94	104	95	87			97	76	102	76
COc1cccc(-c2cc(=O)c3ccccc3o2)c1N	114	114	113	87			92	93	86	51
